A selection: hits, their analogues and other compounds. The true share with any hit is near 19%.
IL1B secr inh = inflammasome signaling inhibition, IL-1 beta readout; THP-1 LPS/ATP IL-1B secretion, AlphaLISA, 16 h; stronger effect = lower value; 360,000 tested, 4.7% active; AID 743279; activity change, % at 57.5 µM; in the data active = activity change below about -50%; inconclusive = mostly about -30% to -49%
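THP-1 cells pretreated 1 hr with compounds (up to 57.5 uM final), then stimulated with LPS (250 ng/mL final) plus ATP (1.25 mM final); secreted IL-1B measured by AlphaLISA after 16 hr, decreased signal indicating inhibition.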
ELG1 repair inh = inhibitors of ELG1-dependent DNA repair in HEK293T cells; HEK293T ELG1-luciferase reporter, luminescence, 16 h; DNA damage induced by 5-fluorouridine; Potency, µM (top dose mostly 46.1 µM), for the others: at the highest dose activity change, negative = inhibition, actives largely listed as inhibitors; 330,000 tested, 2.3% active; note: potency is the fitted concentration of half-maximal effect; nearly all actives have a fitted effect of over 55% in size
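Luminescence from the luciferase reporter, measured 30 min after ONE-Glo reagent at room temperature, was the read-out. Beforehand, 2,000 cells per well were exposed for 16 hr at 37 °C to 5-fluorouridine together with compound or vehicle.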
HT1080 IDH1KD tx = toxicity to HT-1080 IDH1 knockdown cells (counter line). HT-1080 IDH1 knockdown viability, ATP luminescence, 48 h. Potency, µM (series often up to 46.1 µM), for the others: at the highest dose activity, negative = toxicity, actives largely listed as cytotoxic. 360,000 tested, 2% active;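 note: potency is the fitted concentration of half-maximal effect; 0% = DMSO wells and -100% = cell-free medium wells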
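IDH1KD HT-1080 cells, 750/well, RPMI + 5% FBS; compound pinned after 2 h settling; 48 h, 37 °C; CellTiter-Glo luminescence; % activity normalised to DMSO and no-cell wells; curves fitted, classed by r2 and efficacy.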
DT40 TDP1 CPT = DT40-hTDP1 cell growth loss with CPT. chicken DT40 Tdp1-/-;hTDP1 cells + 20 nM CPT, ATP luminescence, 48 h. 420,000 tested, 12% active. Potency, µM (top dose mostly 46.2 µM), without a hit: at the highest dose activity change, negative = growth inhibition, most hits filed as inhibitors; note: potency is the fitted concentration of half-maximal effect; nearly all actives have a fitted effect of over 55% in size
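Chicken DT40 Tdp1-/- cells complemented with human TDP1, 400 cells/well, exposed to compounds plus 20 nM camptothecin for at least 48 h at 37 C; viability read as ATP content by CellTiter-Glo luminescence.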
TDP1 cell noCPT = qHTS for Inhibitors of human tyrosyl-DNA phosphodiesterase 1 (TDP1): qHTS in cells in absence of CPT; 420,000 tested, 15% active; Potency, µM (doses to about 46.2 µM), without a hit: at the top dose activity change, negative = growth inhibition, usual class: inhibitors; DT40 Tdp1-/- hTDP1 cells, no CPT, ATP luminescence, 48 h; note: potency is the fitted concentration of half-maximal effect; nearly all actives have a fitted effect of over 55% in size
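Chicken DT40 Tdp1-/- cells complemented with human TDP1, screened without camptothecin (DMSO vehicle only), 400 cells/well. Compounds pin-transferred, cells incubated at 37 °C for at least 48 hr. Growth read as ATP-dependent luminescence (CellTiter-Glo, 30 min at RT).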
HT1080-NT tox = kills 2HG-producing HT-1080-NT fibrosarcoma cells | HT-1080-NT fibrosarcoma viability, CellTiter-Glo ATP luminescence, 48 h | Potency, µM (titrated, usually from 46.1 µM), for the others: top-dose activity, negative = less viability, actives largely listed as cytotoxic | 360,000 tested, 1.6% active;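 note: NT is the 2HG producing partner of a matched IDH1 knockdown line; potency is the fitted concentration of half-maximal effect; 0% = DMSO-treated cells and -100% = media-only wells without cells; nearly all actives have a fitted effect of over 55% in size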
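Toxicity toward the 2HG-producing NT line was scored as %Activity, normalised to DMSO and no-cell wells, from CellTiter-Glo luminescence after 48 hours' treatment.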
* hit, by the source's call; [ ] = another dose, or the depositor's remark. Unless noted, calls come from the whole dose curve; as a rule, active = well fitted curve in the direction sought with a large enough effect; inconclusive = small, poorly fitted or top-dose-only effect, or another doubt; inactive = no such curve, though single readings can be large; an effect the other way counts as inactive or inconclusive. Unless noted, % is set by controls: 0 for no effect and ±100 for the full control effect.

How did Cc1ccc(S(=O)(=O)N2C(=O)CCC2C(=O)O/N=C(\N)c2cccc([N+](=O)[O-])c2)cc1 (stereo unspecified) do in these assays?
IL1B secr inh: 22; ELG1 repair inh: -9%; HT1080 IDH1KD tx: -1%; DT40 TDP1 CPT: -19%; TDP1 cell noCPT: -13%; HT1080-NT tox: -12%

How did Cn1c(=O)c2c(nc(CN3CCN(C(c4ccccc4)c4ccccc4)CC3)n2CCCO)n(C)c1=O do in these assays?
IL1B secr inh: -5; ELG1 repair inh: inconclusive; HT1080 IDH1KD tx: -22%; DT40 TDP1 CPT: inconclusive; TDP1 cell noCPT: 21µM*; HT1080-NT tox: -4%

Results for COc1ccc(C(CNC(=O)c2ccc(Cl)s2)N2CCOCC2)cc1 (stereo unspecified) ?
IL1B secr inh: 8; ELG1 repair inh: 1%; HT1080 IDH1KD tx: 4%; DT40 TDP1 CPT: -2%; TDP1 cell noCPT: -24%; HT1080-NT tox: 9%

What do the screens show for `CCOc1cc(NC(=S)NCCCN2CCOCC2)c(OCC)cc1NC(=O)c1ccc(C)cc1`?
IL1B secr inh: -4; ELG1 repair inh: 10%; HT1080 IDH1KD tx: -7%; DT40 TDP1 CPT: 0%; TDP1 cell noCPT: inconclusive; HT1080-NT tox: -8%

What do the screens show for `CC(=O)c1cccc(S(=O)(=O)NCC(c2ccco2)N2CCCCC2)c1` (stereo unspecified)?
IL1B secr inh: 13; ELG1 repair inh: 0.58µM*; HT1080 IDH1KD tx: 0%; DT40 TDP1 CPT: inconclusive; TDP1 cell noCPT: 16µM*; HT1080-NT tox: 14%

What do the screens show for `CCn1c(NC(=O)/C=C/c2ccc(F)cc2)nc2ccccc21`?
IL1B secr inh: 48; ELG1 repair inh: inconclusive; HT1080 IDH1KD tx: -26%; DT40 TDP1 CPT: inconclusive; TDP1 cell noCPT: 23µM*; HT1080-NT tox: -29%

What do the screens show for `O=C(N/N=C/c1cn(-c2ccccc2)nc1-c1cc2ccccc2o1)c1ccncc1`?
IL1B secr inh: inconclusive; ELG1 repair inh: inconclusive; HT1080 IDH1KD tx: inconclusive; DT40 TDP1 CPT: 26µM*; TDP1 cell noCPT: 18µM*; HT1080-NT tox: inconclusive

Results for CC1(C(=O)O)CCCN1C(=O)c1cc2ccccc2s1 (stereo unspecified) ?
IL1B secr inh: 23; HT1080 IDH1KD tx: 7%; DT40 TDP1 CPT: 1%; TDP1 cell noCPT: -19%; HT1080-NT tox: 22%

Results for CC(=O)N[C@@H](C)C(=O)NCC1Cc2cc(C)cc(-c3cnccn3)c2O1 (stereo partly specified) ?
DT40 TDP1 CPT: -2%[9.04 µM]; TDP1 cell noCPT: -2%

How did O=C(CN1CCC(n2nnc3cc(F)ccc32)CC1)Nc1ccccc1N1CCOCC1 do in these assays?
IL1B secr inh: -19; ELG1 repair inh: inconclusive; HT1080 IDH1KD tx: -22%; DT40 TDP1 CPT: 16µM*; TDP1 cell noCPT: 18µM*; HT1080-NT tox: 0%

Results for COC(=O)c1ccc(OS(=O)(=O)c2ccc(NC(C)=O)cc2)cc1 ?
IL1B secr inh: -7; ELG1 repair inh: -10%; HT1080 IDH1KD tx: 0%; DT40 TDP1 CPT: 12µM*; TDP1 cell noCPT: inconclusive; HT1080-NT tox: -1%

What do the screens show for `N#Cc1ccc(Oc2cccc3cccnc23)c([N+](=O)[O-])c1`?
IL1B secr inh: -8; ELG1 repair inh: -1%; HT1080 IDH1KD tx: 0%; DT40 TDP1 CPT: 4%; TDP1 cell noCPT: inconclusive; HT1080-NT tox: 2%

Results for CCCS(=O)(=O)NC(=O)C1(C)CCCN(C(=O)c2c(F)ccc(C)c2F)C1 (stereo unspecified) ?
IL1B secr inh: 36; HT1080 IDH1KD tx: 7%; DT40 TDP1 CPT: -2%; TDP1 cell noCPT: -7%; HT1080-NT tox: 12%

Results for CCOC(=O)C1CCN(C(=O)CCc2c(C)nc3c(-c4ccc(F)cc4)c(C)nn3c2C)CC1 ?
IL1B secr inh: 9; ELG1 repair inh: inconclusive; HT1080 IDH1KD tx: 10%; DT40 TDP1 CPT: 8.2µM*; TDP1 cell noCPT: inconclusive; HT1080-NT tox: -1%

What do the screens show for `C[C@@H]1CN([C@H](C)CO)C(=O)CCCn2cc(nn2)CO[C@H]1CN(C)C(=O)Nc1ccc(-c2cccs2)cc1`?
IL1B secr inh: 9; HT1080 IDH1KD tx: 4%; DT40 TDP1 CPT: -13%; TDP1 cell noCPT: -28%; HT1080-NT tox: 2%

Results for CN(C)C=C1C(=O)c2ccccc2C1=O ?
IL1B secr inh: -5; ELG1 repair inh: 23%; HT1080 IDH1KD tx: inconclusive; DT40 TDP1 CPT: inconclusive; TDP1 cell noCPT: inconclusive; HT1080-NT tox: -27%

Results for COc1ccc(C2NC(=O)N(C)C3=C2C(=O)N(c2ccccc2)C3)cc1 (stereo unspecified) ?
DT40 TDP1 CPT: 1%; TDP1 cell noCPT: 0%

Results for O=S(=O)(NCCC1=CCCCC1)c1ccccc1Cl ?
IL1B secr inh: 2; ELG1 repair inh: 16%; HT1080 IDH1KD tx: 1%; DT40 TDP1 CPT: -20%; TDP1 cell noCPT: -28%; HT1080-NT tox: 5%

How did CC(=O)Nc1ccc(NS(=O)(=O)c2cc(-c3cnc(C4CC4)o3)ccc2C)cc1 do in these assays?
IL1B secr inh: 41; ELG1 repair inh: inconclusive; HT1080 IDH1KD tx: -6%; DT40 TDP1 CPT: 2.9µM*; TDP1 cell noCPT: 2.3µM*; HT1080-NT tox: -4%

How did O=C(CN1C(=O)S/C(=C/c2cccs2)C1=O)N1CCCC1 do in these assays?
IL1B secr inh: 0; ELG1 repair inh: inconclusive; HT1080 IDH1KD tx: 7%; DT40 TDP1 CPT: -3%; TDP1 cell noCPT: 3%; HT1080-NT tox: 0%

Results for CCC(=O)N1N=C(c2ccc(NS(C)(=O)=O)cc2)CC1c1ccc(N(C)C)cc1 (stereo unspecified) ?
IL1B secr inh: -22; ELG1 repair inh: inconclusive; HT1080 IDH1KD tx: -5%; DT40 TDP1 CPT: -4%; TDP1 cell noCPT: inconclusive; HT1080-NT tox: -3%

Results for O=C(Nc1ccccc1Cc1ccccc1)c1ccccc1NS(=O)(=O)c1ccc(Cl)s1 ?
IL1B secr inh: -26; ELG1 repair inh: inconclusive; HT1080 IDH1KD tx: inconclusive; DT40 TDP1 CPT: 4.6µM*; TDP1 cell noCPT: 3.7µM*; HT1080-NT tox: 16µM*

How did Cn1ncc2c(=S)[nH]c(=S)[nH]c21 do in these assays?
IL1B secr inh: 52; HT1080 IDH1KD tx: 25%; DT40 TDP1 CPT: inconclusive; TDP1 cell noCPT: inconclusive; HT1080-NT tox: 20%

Results for CCCCC(O)c1ccccc1 (stereo unspecified) ?
DT40 TDP1 CPT: 4%; TDP1 cell noCPT: -12%

How did COC(=O)[C@@H](NC(=O)N(C1CCCCC1)C1CCCCC1)C(C)C do in these assays?
IL1B secr inh: -5; ELG1 repair inh: -4%; HT1080 IDH1KD tx: 12%; DT40 TDP1 CPT: 11µM*; TDP1 cell noCPT: 13µM*; HT1080-NT tox: 1%

Screening results as filed in PubChem.
